Assay results taken from PubChem BioAssay AID2590 (National Center for Advancing Translational Sciences (NCATS), 2010).
Where “and” joins values, the source holds several entries; their conditions need not be identical. Identical values can stand only once. Results filed as inconclusive are left out. Calls of active or inactive are those of the source. The call rests on the fitted dose curve; in most records, active means well fitted curve in the direction sought with a large enough effect; inconclusive means small, poorly fitted or top-dose-only effect, or another doubt; inactive means no such curve, though single readings can be large or run the other way.

Target: Lysosomal acid glucosylceramidase (Homo sapiens) (UniProt P04062)
Test: qHTS Assay for Inhibitors and Activators of N370S glucocerebrosidase as a Potential Chaperone Treatment of Gaucher Disease: Primary Screen Confirmation
Conditions: N370S glucocerebrosidase enzyme activity, fluorogenic substrate; series mostly up to 54 µM
From the text: NIH Chemical Genomics Center [NCGC]
NIH Molecular Libraries Probe Production Centers Network [MLPCN]
Assay Submitter (PI): Wei Zheng
Glucocerebrosidase (GC) catalyzes the hydrolysis of beta-glucocerebroside to glucose and ceramide in lysosomes. Mutations in the glucocerebrosidase gene result in Gaucher disease, an autosomal recessive lysosomal storage disorder. Many of the mutations encountered in patients with Gaucher disease are missense alterations that may cause misfolding, decreased stability and/or mistrafficking of this lysosomal protein. […] These inhibitors include iminosugar analogs and three non-iminosugar inhibitors identified from a previous HTS of 62,000 compounds with the wild type recombinant enzyme. However, the enhancement of enzyme activity by the chaperone action of an enzyme inhibitor must be balanced against the direct inhibition of the enzyme. An enzyme activator could also function as a chaperone by binding to the enzyme and helping to correct its misfolding and mistrafficking. While activators for GC have not yet been identified, they may have better therapeutic potential than inhibitors. Therefore the discovery and development of chemical activators may provide a new strategy for the chaperone therapy.
We have optimized a new assay using N370S mutant GC derived from the spleen of a Gaucher patient. […] In addition, the MLPCN compound library has expanded, which increases the chance of finding new and better probes.
NCGC Assay Protocol Summary:
This is a fluorogenic enzyme assay with 4-methylumbelliferyl-beta-D-glucopyranoside as the substrate and N370S glucocerebrosidase from human spleen homogenate as the enzyme preparation. Upon the hydrolysis of this fluorogenic substrate, the resulting product, […] which can be detected by a standard fluorescence plate reader. Data were normalized to the controls for basal activity (without enzyme) and 100% activity (with enzyme). The AC50 values were determined from concentration-response data modeled with the standard Hill equation.
Assay buffer: 50 mM citric acid (titrated with potassium phosphate to pH 5.0), 100 mM potassium chloride, 10 mM sodium chloride, 1 mM magnesium chloride, 0.01% Tween-20.
1536-well assay protocol:
(1) Add 2 ul/well of spleen homogenate (27 ug final)
(2) Add 23 nL compounds in DMSO solution. The final titration was 0.5 nM to 58 uM.
(3) Add 2 ul of substrate (1 mM final)
(4) Incubate at 37C for 40 min.
(5) Add 2 ul stop solution (1M NaOH and 1M Glycine mixture, pH 10)
(6) Detect the assay plate in a ViewLux plate reader (PerkinElmer) with Ex=365 nm and Em=440nm.
Keywords: Glucocerebrosidase, beta-glucosidase, Gaucher Disease, pharmacological chaperone, chaperone therapy, high throughput screening, glucocerebrosidase inhibitor, MLSMR, MLSCN, NIH Roadmap, qHTS and NCGC
Potency means the concentration at half of the fitted maximal effect.

Sequence of Lysosomal acid glucosylceramidase (Homo sapiens) (P04062 whole entry N409S): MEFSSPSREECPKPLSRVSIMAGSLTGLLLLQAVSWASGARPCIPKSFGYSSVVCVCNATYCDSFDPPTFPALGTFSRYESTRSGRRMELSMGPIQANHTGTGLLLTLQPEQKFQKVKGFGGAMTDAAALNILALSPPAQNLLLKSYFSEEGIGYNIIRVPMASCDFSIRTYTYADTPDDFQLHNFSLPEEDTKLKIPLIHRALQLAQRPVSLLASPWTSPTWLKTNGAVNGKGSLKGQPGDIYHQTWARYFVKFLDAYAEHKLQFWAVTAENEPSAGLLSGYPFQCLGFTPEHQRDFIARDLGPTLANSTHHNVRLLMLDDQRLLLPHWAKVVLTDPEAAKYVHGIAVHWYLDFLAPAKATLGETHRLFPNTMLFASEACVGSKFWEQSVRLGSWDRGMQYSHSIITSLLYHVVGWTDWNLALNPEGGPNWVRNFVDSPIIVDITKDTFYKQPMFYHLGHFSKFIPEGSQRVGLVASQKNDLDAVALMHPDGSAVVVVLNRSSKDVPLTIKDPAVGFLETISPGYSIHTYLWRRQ

SMILES	Potency
COc1ccc2cc(C(=O)NCc3ccccc3)c(=O)oc2c1	inactive
CC(C)(C)c1cccc(S(=O)(=O)N2CCN(c3nc(-c4cccs4)nc4ccccc34)CC2)c1	1.63 µM (active)
NCCCN(Cc1ccc(Cl)c(Cl)c1)c1ccccn1	inactive
O=S(=O)(c1cccc(C(F)(F)F)c1)N1CCN(c2nc(-c3cccs3)nc3ccccc23)CC1	6.35 µM (active)
CN(CCO)c1nc(-c2cccs2)nc2ccccc12	inactive
O=S(=O)(c1ccc2ccccc2c1)N1CCN(c2nc(-c3cccs3)nc3ccccc23)CC1	0.326 µM (active)
CN1CCN(CCCNC(=O)c2ccc(/C=C3\Oc4ccccc4N(Cc4ccccc4F)C3=O)cc2)CC1	inactive
Cc1ccc(S(=O)(=O)N2CCN(c3nc(-n4cnc5ccccc54)nc4ccccc34)CC2)cc1	inactive
Cc1cc(C)n2ncc(C(=O)Nc3cccc(O)c3)c2n1	inactive
COCCNC(=O)/C(C#N)=C/c1c(N2CCN(C)CC2)nc2c(C)cccn2c1=O	inactive
S=C(NCCCc1cnc[nH]1)NCCCN(Cc1ccc(Cl)cc1)c1ccc(-c2ccccc2)cn1	1.27 µM (active)
Cc1ccc(S(=O)(=O)N2CCN(c3nc(-c4cccs4)nc(C)c3C)CC2)cc1	2.84 µM (active)
CCCCN(CCCNC(=S)NCCCc1cnc[nH]1)c1ccc(Br)cn1	8.18 µM (active)
S=C(NCCCc1cnc[nH]1)NCCCN(CCc1ccccc1)c1ccc(Br)cn1	2.25 µM (active)
CCCCNC(=S)NCCCN(Cc1ccc(Cl)c(Cl)c1)c1ccc(Br)cn1	inactive
C#CCOCCOCCOCCNc1nc(N2CCN(C(=O)CCCCCCCCCCNC(=O)[C@H](CO)n3cc(CCCSC)nn3)CC2)nc(N2CCN(C(=O)CCCCCCCCCCNC(=O)[C@H](CCCN=C(N)N)n3cc(C[C@@H](C)CC)nn3)CC2)n1	6.51 µM (active)
Cc1cccc(NC(=O)Nc2cccc(C#N)c2)n1	inactive
Cc1cc(C)cc(S(=O)(=O)N2CCN(c3nc(-c4cccs4)nc4ccccc34)CC2)c1	1.03 µM (active)
CC(C)C(C)NC(=O)CSc1nc2scc(-c3ccco3)c2c(=O)n1-c1ccccc1 (stereo not given)	inactive
NCCCN(Cc1ccc(Cl)c(Cl)c1)c1ccc(Br)cn1	18.3 µM (active)

SMILES	Potency
COc1ccc(S(=O)(=O)N2CCN(c3nc(-c4ccccc4)nc4ccccc34)CC2)cc1	3.66 µM (active)
Cc1cc(C)cc(N(CC(=O)Nc2ccc(C)cc2Cl)S(=O)(=O)c2c(C)[nH]c(=O)[nH]c2=O)c1	1.63 µM (active)
O=C(c1ccc2c(c1)OCCO2)N1CCN(c2nc(-c3cccs3)nc3ccccc23)CC1	3.66 µM (active)
Cc1ccc(CC(=O)Nc2cccc(C)n2)cc1	inactive
NS(=O)(=O)c1ccc(S(=O)(=O)N2CCN(c3nc(-c4cccs4)nc4ccccc34)CC2)cc1	3.26 µM (active)
O=C(NCCCc1cnc[nH]1)NCCCN(Cc1ccc(Cl)cc1)c1ccc(Br)cn1	1.01 µM (active)
Cc1cc2[nH]c(=O)c(=O)[nH]c2cc1S(=O)(=O)N1CCN(c2cccc(C(F)(F)F)c2)CC1	5.17 µM (active)
N#Cc1ccccc1S(=O)(=O)N1CCN(c2nc(-c3cccs3)nc3ccccc23)CC1	2.25 µM (active) and 1.13 µM (active)
Cc1ccc(S(=O)(=O)N2CCN(c3nc(-c4cccs4)cc4ccccc34)CC2)cc1	3.26 µM (active)
O=S(=O)(c1ccc(F)cc1)N1CCN(c2nc(-c3ccccc3)nc3ccccc23)CC1	6.51 µM (active)
S=C(NCCCc1cnc[nH]1)NCCCN(Cc1ccccc1)c1ccc(Br)cn1	5.79 µM (active)
Cc1ccc(S(=O)(=O)N2CCN(c3nc(-c4cccnc4)nc4ccccc34)CC2)cc1	16.3 µM (active)
N#Cc1ccc(S(=O)(=O)N2CCN(c3nc(-c4cccs4)nc4ccccc34)CC2)cc1	2.01 µM (active)
O=[N+]([O-])c1ccc(S(=O)(=O)N2CCN(c3nc(-c4cccs4)nc4ccccc34)CC2)cc1	3.2 µM (active)
O=S(=O)(c1ccc(F)cc1)N1CCN(c2nc(-c3ccc(F)cc3)nc3cc(Cl)ccc23)CC1	inactive
O=S(=O)(c1ccc(F)cc1)N1CCN(c2nc(-c3cccc(Br)c3)nc3ccccc23)CC1	inactive
O=S(=O)(c1ccc(F)cc1)N1CCN(c2nc(-c3cccs3)nc3cc(Cl)ccc23)CC1	inactive
O=[N+]([O-])c1cccc(S(=O)(=O)N2CCN(c3nc(-c4cccs4)nc4ccccc34)CC2)c1	2.53 µM (active)
N=c1c(S(=O)(=O)c2ccccc2)cc2c(=O)n3ccccc3nc2n1CCCN1CCOCC1	inactive
CC(=O)c1cccc(S(=O)(=O)N2CCN(c3nc(-c4cccs4)nc4ccccc34)CC2)c1	2.25 µM (active)
